The values below come from PMC11062922 (Nature Chemical Biology, 2023).

Like-named read-outs stand apart in the source and are kept apart here.

For experiment [1], the system named is CSNK2A1;CSNK2A3. Also on record: species or system human, MV4-11 + K-562 + COLO205 + SK-N-BE2 + OVCAR-8. The conditions noted are these: read-out: apparent Kd, compound concentrations: 100 nM and 1000 nM (sheet 'Samples'), n = 1.
The test system of experiment [2] is CSNK2A2. The arrangement: species or system human, MV4-11 + K-562 + COLO205 + SK-N-BE2 + OVCAR-8. The settings on record: read-out: apparent Kd, compound concentrations: 100 nM and 1000 nM (sheet 'Samples'), n = 1.
The test system of experiment [3] is AAK1. Also on record: species or system human, MV4-11 + K-562 + COLO205 + SK-N-BE2 + OVCAR-8. The conditions noted are these: read-out: apparent Kd, compound concentrations: 100 nM and 1000 nM (sheet 'Samples'), n = 1.
In experiment [4] the test system is BMP2K. Also on record: species or system human, MV4-11 + K-562 + COLO205 + SK-N-BE2 + OVCAR-8. The conditions noted are these: read-out: apparent Kd; compound concentrations: 100 nM and 1000 nM (sheet 'Samples'), CATDS: 9.7460630022759408E-3; n = 1.
Experiment [5] concerns CLK1. The arrangement: species or system human, MV4-11 + K-562 + COLO205 + SK-N-BE2 + OVCAR-8. The settings on record: read-out: apparent Kd, compound concentrations: 100 nM and 1000 nM (sheet 'Samples'), n = 1.
Experiment [6] concerns CLK4. Also on record: species or system human, MV4-11 + K-562 + COLO205 + SK-N-BE2 + OVCAR-8. The settings on record: read-out: apparent Kd, compound concentrations: 100 nM and 1000 nM (sheet 'Samples'), n = 1.
Experiment [7] relates to FLT3. Also on record: species or system human, MV4-11 + K-562 + COLO205 + SK-N-BE2 + OVCAR-8. The settings on record: read-out: apparent Kd; compound concentrations: 100 nM and 1000 nM (sheet 'Samples'), CATDS: 2.0604812795468701E-2; n = 1.
The subject of experiment [8] is FLT4. The arrangement: species or system human, MV4-11 + K-562 + COLO205 + SK-N-BE2 + OVCAR-8. The settings on record: read-out: apparent Kd; compound concentrations: 100 nM and 1000 nM (sheet 'Samples'), CATDS: 6.1594984322683802E-2; n = 1.
Experiment [9] relates to GAK. Also on record: species or system human, MV4-11 + K-562 + COLO205 + SK-N-BE2 + OVCAR-8. The settings on record: read-out: apparent Kd, compound concentrations: 100 nM and 1000 nM (sheet 'Samples'), n = 1.
For experiment [10], the system named is GSK3A. The arrangement: species or system human, MV4-11 + K-562 + COLO205 + SK-N-BE2 + OVCAR-8. The settings on record: read-out: apparent Kd, compound concentrations: 100 nM and 1000 nM (sheet 'Samples'), n = 1.
Experiment [11] relates to GSK3B. The arrangement: species or system human, MV4-11 + K-562 + COLO205 + SK-N-BE2 + OVCAR-8. The conditions noted are these: read-out: apparent Kd, compound concentrations: 100 nM and 1000 nM (sheet 'Samples'), n = 1.
Experiment [12] relates to MELK. The arrangement: species or system human, MV4-11 + K-562 + COLO205 + SK-N-BE2 + OVCAR-8. The conditions noted are these: read-out: apparent Kd, compound concentrations: 100 nM and 1000 nM (sheet 'Samples'), n = 1.
Experiment [13] concerns NUAK1. The arrangement: species or system human, MV4-11 + K-562 + COLO205 + SK-N-BE2 + OVCAR-8. The conditions noted are these: read-out: apparent Kd, compound concentrations: 100 nM and 1000 nM (sheet 'Samples'), n = 1.
In experiment [14] the test system is PAK4. Also on record: species or system human, MV4-11 + K-562 + COLO205 + SK-N-BE2 + OVCAR-8. The settings on record: read-out: apparent Kd, compound concentrations: 100 nM and 1000 nM (sheet 'Samples'), n = 1.
Experiment [15] concerns the target Q6ZSR9 (human, UniProt Q6ZSR9). The arrangement: species or system MV4-11 + K-562 + COLO205 + SK-N-BE2 + OVCAR-8. The settings on record: read-out: apparent Kd, compound concentrations: 100 nM and 1000 nM (sheet 'Samples'), n = 1.
Experiment [16] deals with RET. The arrangement: species or system human, MV4-11 + K-562 + COLO205 + SK-N-BE2 + OVCAR-8. The settings on record: read-out: apparent Kd, compound concentrations: 100 nM and 1000 nM (sheet 'Samples'), n = 1.
The test system of experiment [17] is SIK2. Also on record: species or system human, MV4-11 + K-562 + COLO205 + SK-N-BE2 + OVCAR-8. The conditions noted are these: read-out: apparent Kd, compound concentrations: 100 nM and 1000 nM (sheet 'Samples'), n = 1.
Experiment [18] relates to PKN1. The arrangement: species or system human, MV4-11 + K-562 + COLO205 + SK-N-BE2 + OVCAR-8. The settings on record: read-out: apparent Kd; compound concentrations: 100 nM and 1000 nM (sheet 'Samples'), CATDS: 1.22442733693101E-2; n = 1.
Experiment [19] concerns PKN3. Also on record: species or system human, MV4-11 + K-562 + COLO205 + SK-N-BE2 + OVCAR-8. The settings on record: read-out: apparent Kd; compound concentrations: 100 nM and 1000 nM (sheet 'Samples'), CATDS: 1.09744327233877E-2; n = 1.

Sequence of Q6ZSR9 (Q6ZSR9 whole entry, looked up): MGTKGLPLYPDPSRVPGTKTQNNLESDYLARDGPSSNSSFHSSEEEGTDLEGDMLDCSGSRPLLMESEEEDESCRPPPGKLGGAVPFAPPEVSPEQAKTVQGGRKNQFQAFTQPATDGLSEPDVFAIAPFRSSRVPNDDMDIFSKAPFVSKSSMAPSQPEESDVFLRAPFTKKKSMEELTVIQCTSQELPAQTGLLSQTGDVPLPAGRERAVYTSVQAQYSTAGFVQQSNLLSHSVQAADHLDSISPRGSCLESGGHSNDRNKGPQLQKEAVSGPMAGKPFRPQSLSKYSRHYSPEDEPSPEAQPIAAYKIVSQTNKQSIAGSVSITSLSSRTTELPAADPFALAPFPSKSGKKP

For the compound `O=C1NC(=O)/C(=C/c2ccc3ncccc3c2)S1` [RO4603632-000], the potency estimated from few doses in experiment [1] (CATDS: 0.36519548051145401) was 279 nM; in [2] (CATDS: 0.36768987461520503), 276 nM.
For `COc1ccc(Nc2ncc(C#N)c(Nc3ccccc3C(N)=O)n2)cc1N1CCN(C)CC1.Cl` [GSK1558669A], the potency estimated from few doses in experiment [3] (CATDS: 1.0489274011292E-2) was 164 nM; in experiment [4] it was 204 nM; in [5] (CATDS: 1.6853937375741E-2) it was 52 nM; in experiment [6] (CATDS: 1.78351826711012E-2), 46.4 nM; in experiment [1] (CATDS: 3.32003717220812E-2), 15.7 nM; in [2] (CATDS: 5.84237607609163E-2) it was 7.02 nM. Also, the potency estimated from few doses in experiment [7] is 35.1 nM; in [8], 6.55 nM; in experiment [9] (CATDS: 7.1387437274862903E-3) it was 650 nM; in [10] (CATDS: 2.2002232250464899E-2) it was 31.1 nM; in experiment [11] (CATDS: 2.1185466534455601E-2), 33.3 nM; in experiment [12] (CATDS: 6.9590061702447499E-3), 733 nM. Moreover, the potency estimated from few doses in [13] (CATDS: 1.9495800971078701E-2) is 39 nM; in [14] (CATDS: 1.03985583586522E-2), 168 nM; in experiment [15] (CATDS: 1.17172228407674E-2), 121 nM; in experiment [16] (CATDS: 1.6777420038619099E-2) it was 52.5 nM; in experiment [17] (CATDS: 3.5509703257123403E-2), 14.1 nM.
Take `CN(c1ccc(NC(=O)Nc2cccc(Cl)c2)cc1)c1ccnc(N)n1.Cl` [GW830707A]: the potency estimated from few doses in experiment [3] (CATDS: 1.09630092870236E-2) is 1150 nM; in experiment [5] (CATDS: 2.1787512742807501E-2), 42 nM; in experiment [6] (CATDS: 1.6953828831644601E-2), 90.4 nM; in experiment [1] (CATDS: 1.0372533520716E-2) it was 1990 nM; in experiment [2] (CATDS: 1.04920498001006E-2), 1760 nM; in [9] (CATDS: 2.5195285382478599E-2), 29.6 nM. In addition, the potency estimated from few doses in experiment [10] (CATDS: 2.1035735190854499E-2) was 46.1 nM; in experiment [11] (CATDS: 1.8960420623414999E-2) it was 62.2 nM; in [12] (CATDS: 1.02944782662895E-2), 2160 nM; in experiment [13] (CATDS: 1.06533204099584E-2) it was 1510 nM; in experiment [14] (CATDS: 1.12669730748303E-2) it was 911 nM; in experiment [18] it was 482 nM. Besides, the potency estimated from few doses is 1140 nM in experiment [19], 964 nM in [15] (CATDS: 1.11912324380908E-2), 90.7 nM in experiment [16] (CATDS: 1.6938963358117499E-2) and 84.5 nM in experiment [17] (CATDS: 1.7275561883006999E-2).
